Measured values reported in PubChem BioAssay.
Results filed as inconclusive are left out. Calls of active or inactive are those of the source.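 The calls were made as follows, unless noted: active = growth inhibition above 25% in both replicates, a cutoff set 3 SD above the mean; inconclusive = above 25% in only one replicate; inactive = the rest.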

Tests used:
[1] = reducers of endogenous Her2 protein level, primary screen, SKBR3 breast tumor cells, AlphaScreen, ATP viability (AID 461;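 active = Her2 level under about 52% in both replicate screens, with viability over 70% of control, limit read from the data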;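 as to Her2 level: lower value means less Her2 protein in the cells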;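 as to viability: percent of carrier control wells set as 100% viability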); conditions: 18-24 h, measured here: SKBR3 viability, ATP luminescence, at 10 µM
[2] = molecular target: Receptor tyrosine-protein kinase erbB-2 (Homo sapiens) (UniProt P04626); test: as above; conditions: 18-24 h, at 10 µM, stronger effect = lower value
Receptor tyrosine-protein kinase erbB-2 (Homo sapiens), sequence (P04626 whole entry, looked up): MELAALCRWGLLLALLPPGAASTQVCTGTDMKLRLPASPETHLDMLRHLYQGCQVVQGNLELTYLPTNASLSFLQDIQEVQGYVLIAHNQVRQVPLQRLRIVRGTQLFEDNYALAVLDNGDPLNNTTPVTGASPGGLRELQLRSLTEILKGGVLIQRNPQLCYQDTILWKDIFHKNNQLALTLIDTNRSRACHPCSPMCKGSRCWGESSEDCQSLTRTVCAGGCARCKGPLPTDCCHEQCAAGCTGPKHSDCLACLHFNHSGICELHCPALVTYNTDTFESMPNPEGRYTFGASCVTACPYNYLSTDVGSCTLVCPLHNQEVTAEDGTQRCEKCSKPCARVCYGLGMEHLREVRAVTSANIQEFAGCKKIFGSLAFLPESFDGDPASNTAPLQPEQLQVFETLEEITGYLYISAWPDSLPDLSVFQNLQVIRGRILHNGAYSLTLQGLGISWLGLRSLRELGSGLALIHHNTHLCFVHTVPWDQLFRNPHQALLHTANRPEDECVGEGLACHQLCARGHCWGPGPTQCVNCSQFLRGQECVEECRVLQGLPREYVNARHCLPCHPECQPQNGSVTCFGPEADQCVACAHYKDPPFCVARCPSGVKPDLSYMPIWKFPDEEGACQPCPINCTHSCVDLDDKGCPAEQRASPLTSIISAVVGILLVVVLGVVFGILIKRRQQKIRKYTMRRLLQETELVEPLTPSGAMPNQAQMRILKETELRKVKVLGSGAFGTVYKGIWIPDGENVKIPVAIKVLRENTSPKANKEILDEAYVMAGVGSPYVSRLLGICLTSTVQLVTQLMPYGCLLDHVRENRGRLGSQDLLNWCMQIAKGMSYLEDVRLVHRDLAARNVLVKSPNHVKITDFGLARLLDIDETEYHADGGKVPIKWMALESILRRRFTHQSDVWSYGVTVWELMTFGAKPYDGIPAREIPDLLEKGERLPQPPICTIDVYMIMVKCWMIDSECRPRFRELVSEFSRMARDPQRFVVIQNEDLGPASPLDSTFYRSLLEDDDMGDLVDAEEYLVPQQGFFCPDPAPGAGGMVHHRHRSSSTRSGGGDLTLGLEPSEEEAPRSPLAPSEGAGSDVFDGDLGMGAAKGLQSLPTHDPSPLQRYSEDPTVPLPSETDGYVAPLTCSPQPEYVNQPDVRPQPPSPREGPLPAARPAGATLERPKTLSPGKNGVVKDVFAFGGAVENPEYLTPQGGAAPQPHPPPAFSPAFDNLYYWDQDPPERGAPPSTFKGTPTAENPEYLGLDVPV

[3] = SK-BR-3 cell growth inhibitors, pilot screen, 24 h, human (AID 572;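 active = viability at or below 10% of carrier control in both of two separate runs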;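 also: compound exposure lasted between 18 and 24 h rather than exactly 24 h; 100% = carrier-treated control wells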); conditions: SK-BR-3 viability, CellTiter-Glo luminescence, at 10 µM, stronger effect = lower value
[4] = HUVEC growth inhibition – cell-based, human, primary screen (AID 575;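 active = viability at or below 30% in both replicate assays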;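 also: 100% = median of untreated cell wells with 0.1% DMSO on each plate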); conditions: HUVEC proliferation, CellTiter-Glo luminescence, 72 h; at 10 µM; stronger effect = lower value
[5] = growth inhibitors of H69AR lung tumor, primary screen, human, duplicate replicates (AID 580;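 active = viability at or under a set limit in both replicates, limit being median viability minus 3 SD, cut at about 48% in these data, passing the limit was not always enough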;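 also: 100% = mean luminescence of untreated wells and 0% = no signal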); conditions: H69AR lung tumor cells viability, ATP luminescence, 72 h; at 10 µM; stronger effect = lower value
[6] = reversal of MRP1-mediated doxorubicin resistance, pilot screen, H69AR cells, doxorubicin co-treatment (AID 601;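 active = viability loss from added drug above about 55%, and viability with drug at most 40%, in both replicates, limit read from the data, passing the limit was not always enough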); conditions: CellTiter-Glo, 72 h, at 10 µM; for differential viability (reversal): stronger effect = higher value
[7] = 384-well plate pilot, post-Golgi transport modulator project, inhibition of yeast transport mutant growth (AID 636; in the data active = inhibition above about 31%); conditions: absorbance 615 nm, about 18 h, stronger effect = higher value
[8] = growth suppression of yeast trafficking mutant, preliminary HTS, modulators of trafficking downstream of Golgi apparatus project, 1536-format plate, OD 615 nm (AID 637; in the data active = inhibition above about 30%); conditions: yeast transport mutant growth, absorbance 615 nm, 18 h; stronger effect = higher value
[9] = OD615 S. cerevisiae growth inhibition, permissive medium, pilot counter-assay, permissive growth control for S. cerevisiae lifespan shortening project (AID 705); conditions: OD615, 24 h, at 10 µM, stronger effect = higher value
[10] = Restrictive medium S. cerevisiae growth inhibition, OD615, pilot screen of yeast lifespan reduction project, restrictive growth control (AID 706;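 active = growth inhibition above a set limit, 3 SD over mean compound inhibition, in both replicates, cut at about 43% in these data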;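 also: modified DeaD lifespan yeast strain shifted to restrictive glucose medium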); conditions: OD615, 48 h, at 10 µM, stronger effect = higher value
[11] = viability gain of MRP-1-high H69AR cells under doxorubicin, pilot screen, MRP-1 activator project, CellTiter-Glo, duplicate (AID 807;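 active = viability increase at or above a cutoff of the median across tested compounds plus 3 SD, cut at about 8.5% in these data, passing the limit was not always enough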;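 also: compound pretreatment 18-22 h then 72 h combined with doxorubicin; 0% = doxorubicin alone and 100% = vehicle without doxorubicin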); conditions: H69AR viability with doxorubicin, CellTiter-Glo luminescence; at 10 µM; stronger effect = higher value
[12] = growth suppression of beta-catenin knockout HCT116, pilot screen, human colon tumor cells (AID 823;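 active = cell viability at or below a set limit in both duplicate runs, the limit being the all-compound median minus 4 SD, cut at about 23% in these data, passing the limit was not always enough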;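 also: 0% = wells killed by 20 µM Hyamine and 100% = untreated DMSO cell wells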); conditions: CellTiter-Glo, 60 h, at 10 µM, stronger effect = lower value
[13] = growth suppression of PTEN-deleted HCT116, pilot screen, cell-based, HCT116 clonal line, CellTiter-Glo (AID 824;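 active = viability at or below 27.92% in each of two runs, the all-compound median minus 4 SD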;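 also: 0% = 20 µM Hyamine control and 100% = vehicle cell control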); conditions: 60 h, at 10 µM, stronger effect = lower value
[14] = inhibitors of the yeast RAM network, pilot screen, dse1pr::URA3 reporter, 5-FOA selection (AID 869;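 active = inhibition over a set limit, the all-compound mean plus 3 SD, in both replicate runs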;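 also: 0% = DMSO wells with no growth and 100% = 10 µM 1-NA-PP1 with full growth; RAM network block rescues cells from 5-FOA so hits raise OD615 growth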); conditions: S. cerevisiae dse1pr::URA3 5-FOA growth, OD615, 2 d; at 10 µM; stronger effect = higher value; strain carries analog-sensitive mutant Cbk1 kinase
[15] = RAM signaling pathway blockade in yeast – S. cerevisiae, Pdr1DBD-CYC8 efflux-inhibited sensitized strain, primary screen (AID 1298;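 active = RAM network inhibition above 8.4% in each of two replicates, 3 SD over the compound average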;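 also: 0% = DMSO untreated cells without growth and 100% = 10 µM 1-NA-PP1 full growth; higher means more yeast growth rescued from 5-FOA killing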); conditions: S. cerevisiae cbk1-as DSE1-URA3 strain, 5-FOA growth OD615, 2 d; at 50 µM; stronger effect = higher value
[16] = H69AR cells + 2 uM doxorubicin, measured here: viability with 2 uM doxorubicin, stronger effect = lower value
[17] = H69AR cells, compound alone cytotoxicity

SMILES | viability [1] [%] | Her2 level [2] | viability [3] | viability [4] | viability [5] | differential viability (reversal) ([6]; H69AR cells + 2 uM doxorubicin) | viability [6, 16] [%] | viability [6, 17] [%] | inhibition [7] | inhibition [8] | growth inhibition [9] | growth inhibition [10] | viability increase [11] | viability [12] | viability [13] | inhibition [14] | RAM network inhibition [15]
COc1ccc(S(=O)(=O)N2CCCC2C(=O)Nc2ccc(O)cc2)cc1 (stereo not given) | 93.5 | 106% (inactive) | 93.5% (inactive) | 92.6% (inactive) | 98.4% (inactive) | 3.97% (inactive) | 94.4 | 98.4 | 0.13% (inactive) | -4.92% (inactive) | -1.65% (inactive) | 2.76% (inactive) | -0.78% (inactive) | 108% (inactive) | 108% (inactive) | 1.98% (inactive) | 4.8% (inactive)
COc1ccc(CCNC(=O)CSc2nnnn2-c2ccccc2OC)cc1OC | 91 | 99.5% (inactive) | 91% (inactive) | 102% (inactive) | 90.1% (inactive) | 0.99% (inactive) | 89.1 | 90.1 | -7.33% (inactive) | -0.5% (inactive) | -2.03% (inactive) | 2.95% (inactive) | -2.14% (inactive) | 86.9% (inactive) | 92.3% (inactive) | 1.64% (inactive) | 6.51% (inactive)
O=C(CC1Oc2ccc(Cl)cc2NC1=O)NC1CCCCCC1 (stereo not given) | 92.5 | 87.5% (inactive) | 92.5% (inactive) | 78.1% (inactive) | 88% (inactive) | -3.67% (inactive) | 91.6 | 88 | -1.47% (inactive) | 2.13% (inactive) | -4.77% (inactive) | -8.75% (inactive) | -1.05% (inactive) | 102% (inactive) | 102% (inactive) | 3.56% (inactive) | 4.95% (inactive)
O=C(CCN1C(=O)c2ccccc2C1=O)Nc1ccc(F)cc1 | 108 | 76% (inactive) | 108% (inactive) | 116% (inactive) | 104% (inactive) | 12.9% (inactive) | 90.6 | 104 | -1.95% (inactive) | -7% (inactive) | -8.49% (inactive) | -11.6% (inactive) | 3.01% (inactive) | 107% (inactive) | 110% (inactive) | 1.6% (inactive) | -0.26% (inactive)
CCc1cc2c(=O)c(-c3nc4ccccc4[nH]3)coc2c(CN2CCC(C)CC2)c1O | 96 | 116% (inactive) | 96% (inactive) | 99.1% (inactive) | 82.6% (inactive) | 0.66% (inactive) | 82 | 82.6 | -1.03% (inactive) | 1.83% (inactive) | 6.25% (inactive) | 18.5% (inactive) | -2.14% (inactive) | 92.3% (inactive) | 85.6% (inactive) | -0.2% (inactive) | -2.41% (inactive)
Cc1cccc(OCc2nc(C#N)c(NCCN(C)C)o2)c1 | 97 | 81.5% (inactive) | 97% (inactive) | 79.7% (inactive) | 84.8% (inactive) | -2.44% (inactive) | 87.3 | 84.8 | -2.4% (inactive) | -2.46% (inactive) | -4.31% (inactive) | 1.57% (inactive) | -3.62% (inactive) | 102% (inactive) | 103% (inactive) | 0.445% (inactive) | 3.81% (inactive)
COc1ccc(-c2nc(CCNC(=O)c3ccco3)cs2)cc1OC | 96.5 | 102% (inactive) | 96.5% (inactive) | 89.2% (inactive) | 77.9% (inactive) | 0.52% (inactive) | 77.4 | 77.9 | -4.67% (inactive) | -2.95% (inactive) | -4.64% (inactive) | -8.75% (inactive) | -3.3% (inactive) | 95.3% (inactive) | 87.7% (inactive) | 0.415% (inactive) | -1.56% (inactive)
COC(=O)c1ccc(-n2nnnc2SCc2nn[nH]n2)cc1 | 77 | 135% (inactive) | 77% (inactive) | 107% (inactive) | 114% (inactive) | 21.8% (inactive) | 91.7 | 114 | 3.21% (inactive) | -5.5% (inactive) | -0.675% (inactive) | 25.4% (inactive) | 0.27% (inactive) | 106% (inactive) | 100% (inactive) | 0.965% (inactive) | -1.09% (inactive)
Cc1c(-n2c(CN3C(=O)c4ccccc4C3=O)nc3ccccc3c2=O)c(=O)n(-c2ccccc2)n1C | 93.5 | 110% (inactive) | 93.5% (inactive) | 105% (inactive) | 101% (inactive) | 3.82% (inactive) | 97 | 101 | -1.76% (inactive) | 4.6% (inactive) | -2.33% (inactive) | 2.67% (inactive) | -1.08% (inactive) | 102% (inactive) | 99.6% (inactive) | 1.4% (inactive) | 5.4% (inactive)
CCOC(=O)C1=C(C)Nc2nnnn2C1c1ccc(OC)c(Br)c1 (stereo not given) | 106 | 106% (inactive) | 106% (inactive) | 87.7% (inactive) | 93.3% (inactive) | -4.47% (inactive) | 97.8 | 93.3 | 5.07% (inactive) | 14.8% (inactive) | -8.85% (inactive) | 2.52% (inactive) | -2.62% (inactive) | 92% (inactive) | 90.7% (inactive) | 3.05% (inactive) | 0.79% (inactive)
